In all, about 5,500 compounds went through this assay and about 2,000 (36%) were called active. Inconclusive results (about 18%) are left out. No stated cut-off is given here; in the data, active means normalized growth mostly below about 0.91 (no sharp cut-off); inconclusive means no clear call, values can overlap the other calls; inactive means mostly above about 0.92. This is one part of the list.
Assay: chemical genetic growth profiling, strain panel (AID 1159580);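 further: tested at 20 µM; growth read once vehicle control cultures reached saturation at 30 °C; 1 = growth at the plate median or of vehicle wells; lower values mean less growth of the strain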
Conditions: growth OD
[1] = S. cerevisiae deletion strains, locus YAL013W, strain DEP1, active compounds read low
[2] = S. cerevisiae deletion strains, locus YBR229C, strain ROT2, active compounds read low
[3] = S. cerevisiae deletion strains, locus YCL061C, strain MRC1, active compounds read low
[4] = S. cerevisiae deletion strains, locus YDL101C, strain DUN1, active compounds read low
[5] = S. cerevisiae deletion strains, locus YDR150W, strain NUM1, active compounds read low
[6] = S. cerevisiae deletion strains, locus YEL061C, strain CIN8, active compounds read low
[7] = S. cerevisiae deletion strains, locus YGR078C, strain PAC10, active compounds read low
[8] = S. cerevisiae deletion strains, locus YHR030C, strain SLT2, active compounds read low
[9] = S. cerevisiae deletion strains, locus YHR087W, strain rtc3, active compounds read low
[10] = S. cerevisiae deletion strains, locus YJR043C, strain POL32, active compounds read low
[11] = S. cerevisiae deletion strains, locus YJR075W, strain HOC1, active compounds read low
[12] = S. cerevisiae deletion strains, locus YKL190W, strain CNB1, active compounds read low
[13] = S. cerevisiae deletion strains, locus YLR039C, strain RIC1, active compounds read low
[14] = S. cerevisiae deletion strains, locus YLR058C, strain SHM2 (second series), active compounds read low
[15] = S. cerevisiae deletion strains, locus YLR085C, strain ARP6, active compounds read low
[16] = S. cerevisiae deletion strains, locus YLR262C, strain YPT6, active compounds read low
[17] = S. cerevisiae deletion strains, locus YML094W, strain GIM5, active compounds read low
[18] = S. cerevisiae deletion strains, locus YMR219W, strain ESC1, active compounds read low
[19] = S. cerevisiae deletion strains, locus YMR263W, strain SAP30, active compounds read low
[20] = S. cerevisiae deletion strains, locus YMR307W, strain GAS1, active compounds read low
[21] = S. cerevisiae deletion strains, locus YNL153C, strain GIM3, active compounds read low
[22] = S. cerevisiae deletion strains, locus YNL298W, strain CLA4 (second series), active compounds read low
[23] = S. cerevisiae deletion strains, locus YNL322C, strain KRE1, active compounds read low
[24] = S. cerevisiae deletion strains, locus YNR030W, strain Alg12, active compounds read low
[25] = S. cerevisiae deletion strains, locus YPL055C, strain LGE1, active compounds read low
[26] = S. cerevisiae deletion strains, locus YPL241C, strain CIN2, active compounds read low
[27] = S. cerevisiae deletion strains, locus YPR135W, strain CTF4, active compounds read low
[28] = S. cerevisiae deletion strains, locus YAL040C, strain CLN3, active compounds read low
[29] = S. cerevisiae deletion strains, locus YCL061C, strain MRC1 (second series), active compounds read low
[30] = S. cerevisiae deletion strains, locus YDR363W, strain ESC2, active compounds read low
[31] = S. cerevisiae deletion strains, locus YER002W, strain NOP16, active compounds read low
[32] = S. cerevisiae deletion strains, locus YGR229C, strain SMI1, active compounds read low
[33] = S. cerevisiae deletion strains, locus YNL128W, strain TEP1, active compounds read low
[34] = S. cerevisiae deletion strains, locus YNL175C, strain NOP13, active compounds read low
[35] = S. cerevisiae deletion strains, locus YNL197C, strain WHI3, active compounds read low
[36] = S. cerevisiae deletion strains, locus YNL224C, strain SQS1, active compounds read low
[37] = S. cerevisiae deletion strains, locus YOR083W, strain WHI5 (second series), active compounds read low
[38] = S. cerevisiae deletion strains, locus YHR079C, strain IRE1, active compounds read low
[39] = S. cerevisiae deletion strains, locus YJL095W, strain BCK1, active compounds read low
[40] = S. cerevisiae deletion strains, locus YJR066W, strain TOR1, active compounds read low
[41] = S. cerevisiae deletion strains, locus YLR113W, strain HOG1, active compounds read low
[42] = S. cerevisiae deletion strains, locus YNL183C, strain NPR1, active compounds read low
[43] = S. cerevisiae deletion strains, locus YOR231W, strain MKK1, active compounds read low
[44] = S. cerevisiae deletion strains, locus YPL256C, strain CLN2, active compounds read low

Measured: normalized growth

COc1cc(/C=C(\C#N)C(N)=S)cc(OC)c1OC
active: [6] 0.674 | [8] 0.476 | [12] 0.71 | [15] 0.377 | [17] 0.86 | [24] 0.761 | [26] 0.558
inactive: [1] 0.979 | [2] 1.02 | [3] 1 | [4] 0.943 | S. cerevisiae deletion strains, locus YDL134C, strain PPH21, active compounds read low 0.943 | [5] 0.961 | [7] 0.977 | [9] 0.986 | S. cerevisiae deletion strains, locus YJL187C, strain SWE1, active compounds read low 0.942 | [10] 0.986 | [11] 0.983 | [13] 0.854 | [14] 1.01 | [16] 0.832 | [18] 1.02 | [19] 0.982 | [20] 1.15 | [21] 0.989 | [22] 0.886 | [23] 0.987 | [25] 0.966 | [27] 0.756

N#CC(C#N)=Cc1cc(O)c(O)c(O)c1
inactive: [28] 0.951 | [29] 0.998 | [5] 0.988 | [30] 1 | [31] 0.996 | [32] 0.97 | [19] 0.996 | [20] 0.995 | [33] 0.986 | [21] 0.975 | [34] 1.01 | [35] 1.01 | [36] 0.999 | [37] 0.995 | [26] 0.999

COc1cc(C=C(C#N)C#N)cc(O)c1O
inactive: [1] 1.01 | [28] 0.941 | [29] 0.979 | [30] 0.997 | [31] 1 | [7] 0.982 | [19] 0.993 | [20] 0.993 | [33] 0.968 | [34] 0.972 | [35] 0.978 | [36] 0.969 | [37] 0.997 | [25] 1.01

COc1cc(/C=C(\C#N)C(=O)c2ccc(O)c(O)c2)cc(I)c1O
inactive: [1] 1.02 | [28] 1.03 | [29] 1.02 | [30] 1.02 | [31] 1 | [32] 0.971 | [19] 1.02 | [20] 1.03 | [33] 1.01 | [21] 1.02 | [34] 0.984 | [35] 1.04 | [36] 1 | [23] 1.03 | [37] 1.02

CC(C)(C)c1cc(/C=C(\C#N)C(N)=S)cc(C(C)(C)C)c1O
active: [37] 0.832
inactive: [28] 0.912 | [29] 1.01 | [5] 1 | [30] 1.04 | [31] 0.997 | [19] 1.01 | [20] 1.01 | [34] 1.02 | [35] 0.913 | [36] 0.929 | [23] 1.02

O=C1c2ccccc2C(=O)N1CNc1ccc(N2CCOCC2)cc1
inactive: [1] 1 | [2] 1 | [3] 0.999 | [4] 1.01 | [5] 0.901 | [6] 0.986 | [7] 1 | [8] 0.976 | [9] 1.02 | [10] 1 | [11] 1.01 | [12] 0.994 | [13] 1.02 | [14] 0.997 | [15] 0.977 | [16] 1.01 | [17] 1.02 | [18] 1 | [19] 0.993 | [20] 1.01 | [21] 1.01 | [22] 1.02 | [23] 0.977 | [24] 0.994 | S. cerevisiae deletion strains, locus YOL006C, strain TOP1, active compounds read low 0.997 | [25] 0.861 | [26] 1.01 | [27] 1.09 | S. cerevisiae strains, strain wild type, active compounds read low 1.02

OC[C@H]1O[C@H](O[C@]2(CCl)O[C@H](CCl)[C@@H](O)[C@@H]2O)[C@H](O)[C@@H](O)[C@H]1Cl
inactive: [8] 1.04 | [38] 0.979 | [39] 0.996 | [40] 0.952 | [41] 0.977 | [42] 0.895 | [43] 0.972 | [44] 0.984

FC(F)(F)c1ccc(N2CCc3ccccc3C2)c(NC(=S)Nc2cc(Cl)cc(Cl)c2)c1
inactive: S. cerevisiae deletion strains, locus YAR019C, strain CDC15, active compounds read low 0.972 | S. cerevisiae deletion strains, locus YBL105C, strain PKC1, active compounds read low 0.981 | S. cerevisiae deletion strains, locus YBR135W, strain CKS1, active compounds read low 0.978 | S. cerevisiae deletion strains, locus YBR136W, strain MEC1, active compounds read low 0.997 | S. cerevisiae deletion strains, locus YBR160W, strain CDC28, active compounds read low 0.989 | S. cerevisiae deletion strains, locus YDL017W, strain CDC7, active compounds read low 0.982 | S. cerevisiae deletion strains, locus YDL028C, strain MPS1, active compounds read low 0.987 | [4] 0.978 | S. cerevisiae deletion strains, locus YDL108W, strain KIN28, active compounds read low 0.998 | S. cerevisiae deletion strains, locus YDL132W, strain cdc53, active compounds read low 0.985 | S. cerevisiae deletion strains, locus YDL214C, strain PRR2, active compounds read low 0.924 | S. cerevisiae deletion strains, locus YDR052C, strain DBF4, active compounds read low 0.98 | S. cerevisiae deletion strains, locus YDR054C, strain cdc34, active compounds read low 0.969 | S. cerevisiae deletion strains, locus YDR226W, strain ADK1, active compounds read low 0.99 | S. cerevisiae deletion strains, locus YDR477W, strain SNF1, active compounds read low 0.937 | S. cerevisiae deletion strains, locus YER123W, strain YCK3, active compounds read low 0.908 | S. cerevisiae deletion strains, locus YER133W, strain GLC7, active compounds read low 0.939 | S. cerevisiae deletion strains, locus YFL009W, strain cdc4, active compounds read low 0.983 | S. cerevisiae deletion strains, locus YFL029C, strain CAK1, active compounds read low 0.975 | S. cerevisiae deletion strains, locus YFR003C, strain YPI1, active compounds read low 0.993 | S. cerevisiae deletion strains, locus YFR019W, strain FAB1, active compounds read low 0.957 | S. cerevisiae deletion strains, locus YFR028C, strain CDC14, active compounds read low 0.971 | S. cerevisiae deletion strains, locus YGR040W, strain KSS1, active compounds read low 0.939 | S. cerevisiae deletion strains, locus YGR052W, strain FMP48, active compounds read low 1.01 | S. cerevisiae deletion strains, locus YGR092W, strain DBF2, active compounds read low 0.869 | [8] 1.15 | [38] 1.06 | S. cerevisiae deletion strains, locus YHR082C, strain KSP1, active compounds read low 1 | S. cerevisiae deletion strains, locus YHR205W, strain SCH9, active compounds read low 0.962 | S. cerevisiae deletion strains, locus YIL147C, strain SLN1, active compounds read low 0.993 | [39] 1.02 | S. cerevisiae deletion strains, locus YJL128C, strain PBS2, active compounds read low 0.968 | S. cerevisiae deletion strains, locus YJL157C, strain FAR1, active compounds read low 0.908 | S. cerevisiae deletion strains, locus YJR016C, strain ILV3, active compounds read low 0.985 | S. cerevisiae deletion strains, locus YJR066W, strain TOR1 (second series), active compounds read low 0.899 | [40] 1.02 | S. cerevisiae deletion strains, locus YKL048C, strain ELM1, active compounds read low 0.963 | S. cerevisiae deletion strains, locus YKL067W, strain YNK1, active compounds read low 0.931 | S. cerevisiae deletion strains, locus YKL101W, strain HSL1, active compounds read low 0.959 | S. cerevisiae deletion strains, locus YKL193C, strain SDS22, active compounds read low 0.974 | S. cerevisiae deletion strains, locus YKL203C, strain TOR2, active compounds read low 1.02 | [41] 1.03 | S. cerevisiae deletion strains, locus YLR133W, strain CKI1, active compounds read low 0.936 | S. cerevisiae deletion strains, locus YLR403W, strain SFP1, active compounds read low 0.945 | S. cerevisiae deletion strains, locus YML070W, strain DAK1, active compounds read low 0.938 | S. cerevisiae deletion strains, locus YMR001C, strain CDC5, active compounds read low 0.969 | S. cerevisiae deletion strains, locus YMR205C, strain PFK2 (second series), active compounds read low 0.947 | S. cerevisiae deletion strains, locus YMR277W, strain FCP1, active compounds read low 0.972 | S. cerevisiae deletion strains, locus YNL006W, strain LST8, active compounds read low 0.984 | S. cerevisiae deletion strains, locus YNL020C, strain ARK1, active compounds read low 0.934 | S. cerevisiae deletion strains, locus YNL161W, strain CBK1, active compounds read low 0.978 | [42] 1.03 | S. cerevisiae deletion strains, locus YNL207W, strain RIO2, active compounds read low 0.979 | S. cerevisiae deletion strains, locus YNL222W, strain SSU72, active compounds read low 0.979 | S. cerevisiae deletion strains, locus YNL307C, strain MCK1 (second series), active compounds read low 0.941 | S. cerevisiae deletion strains, locus YOL078W, strain AVO1, active compounds read low 0.976 | S. cerevisiae deletion strains, locus YOL136C, strain PFK27, active compounds read low 0.956 | S. cerevisiae deletion strains, locus YOR061W, strain CKA2, active compounds read low 0.908 | S. cerevisiae deletion strains, locus YOR119C, strain RIO1, active compounds read low 0.98 | [43] 1.01 | S. cerevisiae deletion strains, locus YOR329C, strain SCD5, active compounds read low 0.985 | S. cerevisiae deletion strains, locus YPL031C, strain PHO85, active compounds read low 0.929 | S. cerevisiae deletion strains, locus YPL153C, strain RAD53, active compounds read low 0.931 | S. cerevisiae deletion strains, locus YPL204W, strain HRR25, active compounds read low 0.939 | S. cerevisiae deletion strains, locus YPL209C, strain IPL1, active compounds read low 0.982 | [44] 1.07 | S. cerevisiae deletion strains, locus YPR025C, strain CCL1, active compounds read low 0.967 | S. cerevisiae deletion strains, locus YPR106W, strain ISR1, active compounds read low 0.982 | S. cerevisiae deletion strains, locus YPR111W, strain DBF20, active compounds read low 0.985 | S. cerevisiae deletion strains, strain NNK1, active compounds read low 0.991 | S. cerevisiae deletion strains, strain TSCII, active compounds read low 0.972

From PubChem BioAssay AID1159580 (chemical genetic matrix, 2015)
